Data as given in PubChem BioAssay (NCI).
Compounds without any hit were thinned out: in the full panel of roughly 83,000, 20% have a hit.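 Results are percent growth after 48 hours of single-concentration exposure. 100 means growth as in untreated cells, lower positive values show inhibition; negative values down to -100 show cell death.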 Unmarked numbers belong to inactive results. Calls of active or inactive are those of the source. Rule for the calls: active = growth percent below 10; inactive = the rest.

Legend:
Experiment in all cases: NCI-60 one-dose screen, 48 h (100 = growth as untreated, 0 = no growth, -100 = all killed)
Conditions in all cases: 10 µM unless noted
[1] = tested on: SR leukemia
[2] = tested on: RPMI-8226 leukemia
[3] = tested on: OVCAR-8 ovarian
[4] = tested on: OVCAR-5 ovarian
[5] = tested on: OVCAR-4 ovarian
[6] = tested on: SK-OV-3 ovarian
[7] = tested on: IGROV1 ovarian
[8] = tested on: OVCAR-3 ovarian
[9] = tested on: HS 578T breast
[10] = tested on: NCI/ADR-RES ovarian
[11] = tested on: T-47D breast
[12] = tested on: BT-549 breast
[13] = tested on: SW-620 colon
[14] = tested on: MCF7 breast
[15] = tested on: HCT-116 colon
[16] = tested on: HCC-2998 colon
[17] = tested on: KM12 colon
[18] = tested on: MDA-MB-435 melanoma

## CCc1c(C)c2cc3c(c(C)c2oc1=O)OCC(=O)N3
[1]
  growth: 4.96% (active)
[2]
  growth: 90.9%
[3]
  growth: 74.6%
[4]
  growth: 77.9%
[5]
  growth: 79.5%
[6]
  growth: 78.6%
[7]
  growth: 51.7%
[8]
  growth: 73.8%
[9]
  growth: 59.5%
[10]
  growth: 75.1%
[11]
  growth: 58.6%
[12]
  growth: 74.7%
[13]
  growth: 90.3%
[14]
  growth: 82.1%
[15]
  growth: 52.7%
[16]
  growth: 90%
[17]
  growth: 84.3%

## Oc1ccc(O)c(-[n+]2ccccc2)c1
[1]
  growth: 93.7%
[2]
  growth: 99.7%
[3]
  growth: 99.5%
[4]
  growth: 108%
[5]
  growth: 108%
[6]
  growth: 98.7%
[7]
  growth: 107%
[8]
  growth: 109%
[9]
  growth: 96%
[10]
  growth: 108%
[11]
  growth: 110%
[18]
  growth: 109%
[13]
  growth: 96.9%
[14]
  growth: 102%
[15]
  growth: 93.3%
[16]
  growth: 102%
[17]
  growth: 107%

## CCOC(=O)C1CSC(C)(C(=O)OCC)N1 (centres undefined)
[1]
  growth: 97.3%
[2]
  growth: 96.3%
[3]
  growth: 110%
[4]
  growth: 98.2%
[5]
  growth: 109%
[6]
  growth: 91.7%
[7]
  growth: 104%
[8]
  growth: 100%
[9]
  growth: 112%
[10]
  growth: 101%
[11]
  growth: 99.8%
[18]
  growth: 103%
[13]
  growth: 104%
[14]
  growth: 93.4%
[15]
  growth: 96.6%
[16]
  growth: 101%
[17]
  growth: 107%

## CCCC(=O)Oc1ccc(/C(=C(\C)c2ccc(OC)cc2)c2ccc(OCCN3CCCCC3)cc2)cc1
[1]
  growth: -14.9% (active)
[2]
  growth: 56.9%
[3]
  growth: 90.4%
[4]
  growth: 86.4%
[5]
  growth: 75%
[6]
  growth: 79.9%
[7]
  growth: 89.9%
[8]
  growth: 89.4%
[9]
  growth: 84.3%
[10]
  growth: 75.6%
[11]
  growth: 32.7%
[12]
  growth: 82.2%
[18]
  growth: 84.2%
[14]
  growth: 28.3%
[15]
  growth: 55.7%
[16]
  growth: 91%
[17]
  growth: 75.6%

## Cc1cccc[n+]1CCC[n+]1ccccc1C
[1]
  growth: 96.2%
[2]
  growth: 98.8%
[3]
  growth: 105%
[4]
  growth: 109%
[5]
  growth: 110%
[6]
  growth: 76.1%
[7]
  growth: 107%
[8]
  growth: 112%
[9]
  growth: 109%
[10]
  growth: 106%
[11]
  growth: 85.6%
[18]
  growth: 102%
[13]
  growth: 107%
[14]
  growth: 96.5%
[15]
  growth: 86.1%
[16]
  growth: 107%
[17]
  growth: 100%

## c1ccc2nc(Cn3cc[n+](Cc4ccc5ccccc5n4)c3)ccc2c1
[1]
  growth: 47.8%
[2]
  growth: 29.6%
[3]
  growth: 76.2%
[4]
  growth: 86.9%
[5]
  growth: 33.7%
[6]
  growth: 86.9%
[7]
  growth: 68.3%
[8]
  growth: 52%
[9]
  growth: 75.3%
[10]
  growth: 107%
[11]
  growth: 29.8%
[12]
  growth: 33.7%
[18]
  growth: 52.8%
[16]
  growth: 57.8%
[17]
  growth: 48%

## COc1ccc(/C=C/C(=O)c2ccc(-n3cc(CN4CCN(c5cc6c(cc5F)c(=O)c(C(=O)O)cn6C5CC5)CC4)nn3)cc2)cc1OC
[1]
  growth: -12.4% (active)
[2]
  growth: -15.8% (active)
[3]
  growth: 39.7%
[4]
  growth: 72.3%
[5]
  growth: 73.7%
[6]
  growth: 67.5%
[7]
  growth: -24.8% (active)
[8]
  growth: -16.1% (active)
[9]
  growth: 21.5%
[10]
  growth: 82%
[11]
  growth: 28.1%
[12]
  growth: 51%
[13]
  growth: 9.41% (active)
[14]
  growth: 16.1%
[15]
  growth: -39.5% (active)
[16]
  growth: -39.7% (active)
[17]
  growth: 8.81% (active)

## O=[N+]([O-])c1ccc(NS(=O)(=O)c2cc(Cl)ccc2Cl)c2ccccc12
[1]
  growth: 60.1%
[2]
  growth: 14.1%
[3]
  growth: 79.5%
[4]
  growth: 89.1%
[5]
  growth: 54%
[6]
  growth: 59.6%
[7]
  growth: 82.3%
[8]
  growth: 33.7%
[9]
  growth: 54.3%
[10]
  growth: 59.3%
[11]
  growth: 56%
[18]
  growth: 52.3%
[13]
  growth: 64.4%
[14]
  growth: 46.4%
[15]
  growth: 45%
[16]
  growth: 32.2%
[17]
  growth: 40.5%

## CCNc1cc(S(=O)(=O)O)ccc1C
[1]
  growth: 113%
[2]
  growth: 98%
[3]
  growth: 97.3%
[4]
  growth: 106%
[5]
  growth: 110%
[6]
  growth: 92.4%
[7]
  growth: 106%
[8]
  growth: 116%
[9]
  growth: 104%
[10]
  growth: 102%
[11]
  growth: 90%
[18]
  growth: 107%
[13]
  growth: 104%
[14]
  growth: 98.6%
[15]
  growth: 98.3%
[16]
  growth: 103%
[17]
  growth: 107%

## CC12CCC3C(CCC4CC(O)CCC43C)C1C/C(=C/O)C(=O)O2 (centres undefined)
[1]
  growth: 96.1%
[2]
  growth: 91.3%
[3]
  growth: 104%
[4]
  growth: 111%
[5]
  growth: 134%
[6]
  growth: 105%
[7]
  growth: 105%
[8]
  growth: 103%
[9]
  growth: 98.4%
[10]
  growth: 108%
[12]
  growth: 109%
[18]
  growth: 111%
[13]
  growth: 102%
[14]
  growth: 102%
[15]
  growth: 104%
[16]
  growth: 103%
[17]
  growth: 97.8%

## CCC(N)(C(=O)O)c1ccc(F)cc1 (centres undefined)
[1]
  growth: 105%
[2]
  growth: 98.4%
[3]
  growth: 101%
[4]
  growth: 111%
[5]
  growth: 117%
[6]
  growth: 113%
[7]
  growth: 109%
[8]
  growth: 99.9%
[9]
  growth: 111%
[10]
  growth: 106%
[11]
  growth: 111%
[18]
  growth: 105%
[13]
  growth: 110%
[14]
  growth: 93.5%
[15]
  growth: 91.3%
[16]
  growth: 95.4%
[17]
  growth: 105%

## COc1ccccc1NC(=O)COc1ccc(/C=C2/Oc3cc4occc4c(OC)c3C2=O)cc1OC
[1]
  growth: 93.5%
[2]
  growth: 66.7%
[3]
  growth: 85.4%
[4]
  growth: 111%
[5]
  growth: 112%
[6]
  growth: 110%
[7]
  growth: 122%
[8]
  growth: 105%
[9]
  growth: 112%
[10]
  growth: 90.8%
[11]
  growth: 86.4%
[18]
  growth: 107%
[14]
  growth: 99.4%
[15]
  growth: 102%
[16]
  growth: 106%
[17]
  growth: 97.8%

## Cc1c(Cl)ccc2c(C(=O)Cl)cc(-c3ccccc3)nc12
[1]
  growth: 91.8%
[2]
  growth: 92.2%
[3]
  growth: 99.7%
[4]
  growth: 97.1%
[5]
  growth: 88.5%
[6]
  growth: 99.4%
[7]
  growth: 107%
[8]
  growth: 104%
[9]
  growth: 98.9%
[10]
  growth: 101%
[12]
  growth: 94.8%
[18]
  growth: 98.3%
[13]
  growth: 97.5%
[14]
  growth: 87.6%
[15]
  growth: 102%
[16]
  growth: 109%
[17]
  growth: 102%

## COc1ccc(Cl)cc1NC(=O)c1cc2c([nH]1)-c1nc(NC(=O)C(C)(C)C)sc1CC2
[1]
  growth: 28.2%
[2]
  growth: 83.8%
[3]
  growth: 26.8%
[4]
  growth: 108%
[5]
  growth: 57%
[6]
  growth: 82.1%
[7]
  growth: 65.3%
[8]
  growth: 32.8%
[9]
  growth: 44%
[10]
  growth: 40.9%
[11]
  growth: 71.3%
[18]
  growth: 91%
[14]
  growth: 52.1%
[15]
  growth: 12.4%
[16]
  growth: 96.5%
[17]
  growth: 83.2%

## C=C1C(=O)O[C@H]2[C@H]1CC/C(COC(=O)OC/C1=C/CC[C@@]3(C)O[C@H]3[C@H]3OC(=O)[C@@H](CN(C)C)[C@@H]3CC1)=C\CC[C@@]1(C)O[C@@H]21
[1]
  growth: -8.72% (active)
[2]
  growth: -5.37% (active)
[3]
  growth: 9.26% (active)
[4]
  growth: 7.16% (active)
[5]
  growth: 46%
[6]
  growth: 87.7%
[7]
  growth: 10.4%
[8]
  growth: -90.3% (active)
[9]
  growth: 57.4%
[10]
  growth: 91.2%
[11]
  growth: -15.2% (active)
[18]
  growth: 2.87% (active)
[14]
  growth: -29.7% (active)
[15]
  growth: -72.7% (active)
[16]
  growth: 79.8%
[17]
  growth: 37.9%

## CCCCOc1nc2ccc(Cl)cc2cc1/C=C/C(=O)/C=C/c1ccc(Cl)cc1
[1]
  growth: 20.3%
[2]
  growth: 0.229% (active)
[3]
  growth: 70.2%
[4]
  growth: 107%
[5]
  growth: 91.5%
[6]
  growth: 92.5%
[7]
  growth: 45.8%
[8]
  growth: 51.1%
[9]
  growth: 76.8%
[10]
  growth: 100%
[11]
  growth: 53.8%
[18]
  growth: 2.31% (active)
[13]
  growth: 42.5%
[14]
  growth: 23%
[15]
  growth: -29.1% (active)
[16]
  growth: 60.4%
[17]
  growth: 51.6%

## O=C1C(Cl)=C(Nc2cccc3cc4ccccc4nc23)C(=O)c2ccccc21
[1]
  growth: 45.1%
[2]
  growth: 48.7%
[3]
  growth: 32.6%
[4]
  growth: 53.8%
[5]
  growth: 55.4%
[6]
  growth: 44.3%
[7]
  growth: 37.2%
[8]
  growth: 64.4%
[9]
  growth: 95.2%
[10]
  growth: 42.8%
[11]
  growth: 37.9%
[18]
  growth: 59%
[13]
  growth: 31.1%
[14]
  growth: 20.1%
[15]
  growth: 17%
[16]
  growth: 50.7%
[17]
  growth: 52.3%

## Cc1ccc2c(C3C(C#N)=C(N)Oc4cc5ccccc5cc43)cc(=O)oc2c1 (centres undefined)
[1]
  growth: 16.9%
[2]
  growth: 21.9%
[3]
  growth: 24.5%
[4]
  growth: 49.7%
[5]
  growth: 67.6%
[6]
  growth: 28.3%
[7]
  growth: 39.7%
[8]
  growth: -4.72% (active)
[9]
  growth: 51.6%
[10]
  growth: 11.8%
[13]
  growth: 27.1%
[14]
  growth: 17.9%
[15]
  growth: 15.9%
[16]
  growth: 58.9%
[17]
  growth: 24.1%
